# PubChem BioAssay (NCI)
# About 83,000 compounds went through this panel and 20% of them were active in at least one assay; those are over-represented in the sample as a whole.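 Plates (96-well) were seeded with cells, treated with compound at one concentration, and incubated for 48 hours before percent growth was determined.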 Unmarked numbers belong to inactive results. Calls of active or inactive are those of the source. How the source made its calls: active means growth percent below 10; inactive means the rest.
# Tests used:
# Assay in all cases: NCI-60 one-dose screen, 48 h (100 = growth as untreated, 0 = no growth, -100 = all killed)
# Conditions in all cases: 10 µM unless noted
# NCI/ADR-RES ovarian = system: NCI/ADR-RES ovarian
# T-47D breast = system: T-47D breast
# BT-549 breast = system: BT-549 breast
# MDA-MB-435 melanoma = system: MDA-MB-435 melanoma
# SW-620 colon = system: SW-620 colon
# MCF7 breast = system: MCF7 breast
# HCT-116 colon = system: HCT-116 colon
# HCC-2998 colon = system: HCC-2998 colon
# KM12 colon = system: KM12 colon
Structure (SMILES),growth (NCI/ADR-RES ovarian),growth (T-47D breast),growth (BT-549 breast),growth (MDA-MB-435 melanoma),growth (SW-620 colon),growth (MCF7 breast),growth (HCT-116 colon),growth (HCC-2998 colon),growth (KM12 colon)
O=C(Nc1ccc([As]=[As]c2ccc(NC(=O)c3ccccc3)cc2)cc1)c1ccccc1 (stereo not drawn),-38.6% (active),-51.9% (active),-90.4% (active),-77.2% (active),-67.3% (active),-57.7% (active),-92.4% (active),-80.5% (active),-80.4% (active)
CCn1c2ccccc2c2cc(C(=O)c3ccc(C)c4ccccc34)ccc21,6.35% (active),53.6%,21.9%,-34.1% (active),11.8%,14.4%,12.1%,29.6%,13.4%
CC1(C)[C@H](O)[C@H](F)C[C@@]2(C)Oc3ccc(C(=O)Nc4ccc5c(c4)NC(=O)C54CCN(CCCCC#N)CC4)cc3C[C@H]12,83.4%,38.2%,32.5%,24.8%,0.683% (active),27.6%,18.5%,68.5%,22%
O=NNc1ccccn1,75.1%,97.3%,90%,111%,47.8%,71.4%,44.4%,86.7%,96.7%
COC(=O)[C@@H](C)C[C@H](Cc1ccccc1)NC(=O)c1nc([C@@H](C[C@H](C(C)C)N(C)C(=O)[C@@H](NC(=O)[C@H]2C[C@H](O)CCN2C)C(C)C)OC(C)=O)sc1C(C)C,38.9%,78.5%,-30.8% (active),-48.3% (active),21.9%,18.7%,2.56% (active),14.1%,0.729% (active)
COc1ccc(N(CC(=O)NCCC[Te]c2ccccc2)C(=O)CNC(=O)OC(C)(C)C)cc1,1.78% (active),109%,-47.8% (active),59.4%,53.1%,8.66% (active),-3.11% (active),43.3%,19.3%
CCCCCSC1C2C(=O)C(Br)=CC13CCNc1c(O)c4c5c(c13)=[N+]2CCC=5C=N4 (stereo not drawn),29.1%,-48.2% (active),36.1%,-81.1% (active),-54.5% (active),-54.9% (active),-92.3% (active),-68.4% (active),2.34% (active)
COc1ccc2c(c1)c(-c1nc(-c3c[nH]c4ncccc34)cs1)cn2CCN1CCOCC1,38.7%,-1.96% (active),50.6%,73%,75.5%,5.06% (active),52.5%,74.1%,20.2%
COc1cc2c(cc1OCCCn1c(-c3ccccn3)nc3ccccc31)N=C[C@@H]1CCCN1C2=O,3.97% (active),35.4%,-17.1% (active),-23.6% (active),0.272% (active),1.32% (active),-14.4% (active),2.04% (active),-31.7% (active)
Cc1ccc2c(C(C[N+](=O)[O-])c3cccs3)c(-c3ccccc3)[nH]c2c1 (stereo not drawn),11.7%,14.6%,33.8%,-31.1% (active),18.5%,17.8%,23.2%,40.3%,21.4%
C#Cc1ccc2c(c1)C(c1ccccc1F)=NCC(=O)N2C,16.6%,40.9%,47.2%,10.2%,30.3%,19.7%,17.3%,65.2%,27.8%
CC[C@H](C)[C@H](NC(=O)N[C@@H](C)c1ccccc1)C(=O)N(C)[C@H](C[C@@H](OC(C)=O)c1nc(C(=O)N[C@@H](Cc2ccccc2)C[C@H](C)C(=O)OC)cs1)C(C)C,50%,76.7%,10.5%,-41.7% (active),16.8%,17.5%,9.92% (active),23.7%,2.6% (active)
CCOC(=O)CCN(C)C1=Nc2ccc(Cl)cc2C(c2ccccc2)=[N+]([O-])C1,104%,101%,88.9%,115%,104%,97.1%,112%,102%,104%
COC(=O)[C@@H](C)C[C@H](Cc1ccc(F)cc1)NC(=O)c1csc([C@@H](C[C@H](C(C)C)N(C)C(=O)[C@@H](NC(=O)[C@H]2CCCCN2C)C(C)C)OC(C)=O)n1,25.2%,77.3%,-18.6% (active),-28.8% (active),26.9%,22.2%,4.23% (active),21.8%,12.4%
CC[C@H](C)[C@H](NC(=O)NC(C)(C)C)C(=O)N(C)[C@H](C[C@@H](OC(C)=O)c1nc(C(=O)N[C@@H](Cc2ccccc2)C[C@H](C)C(=O)OC)cs1)C(C)C,23.3%,53.5%,-14.6% (active),-44.9% (active),20.5%,13.1%,1.01% (active),20%,13.8%
C[C@]12CC[C@H]3[C@@H](C[C@@H]4SC(Nc5ccccc5)=N[C@@]45CC(O)CC[C@]35C)[C@@H]1CCC2O (stereo partly drawn),36.3%,16.3%,19.2%,3.47% (active),-19.4% (active),29.2%,-81.5% (active),98.2%,15.6%
Cc1c2cc(Cl)c3ccccc3c2c[n+]2ccccc12,87.2%,-27.4% (active),-6.2% (active),64.9%,50.7%,26.4%,48.7%,15.3%,39.7%
O=c1[nH]cc(N(CCCl)CCCl)c(=O)[nH]1,66.3%,53%,81.5%,86.5%,71.8%,53.1%,78.8%,61.6%,86.5%
O=C1OCC2=C1C(c1ccccc1)c1cc3c(cc1N2)OCO3 (stereo not drawn),-0.134% (active),62.6%,-5.6% (active),-24.9% (active),27.8%,15.9%,4.53% (active),3.21% (active),-32% (active)
CC(=O)O[C@H](C[C@H](C(C)C)N(C)C(=O)[C@@H](NC(=O)[C@H]1CCCCN1C)C(C)C)c1cccc(C(=O)N[C@@H](Cc2ccccc2)C[C@H](C)C(=O)O)n1,8.24% (active),47.7%,-8.23% (active),-37.7% (active),23.7%,15.9%,2.75% (active),9.77% (active),4.91% (active)
Clc1cccc(N2COOC3(OOC2)C2CC4CC(C2)CC3C4)c1,44.4%,69.4%,88%,73.3%,95.5%,93.1%,88.2%,98.1%,65.7%
CC[C@H](C)[C@H](NC(=O)C12CC(NC(C)=O)(C1)C2)C(=O)N(C)[C@H](C[C@@H](OC(C)=O)c1nc(C(=O)N[C@@H](Cc2ccccc2)C[C@H](C)C(=O)OC)cs1)C(C)C,80.5%,50.1%,4.76% (active),-59% (active),23.7%,15.7%,3.73% (active),24.8%,12.5%
CCOC(=O)[C@@H](C)C[C@H](Cc1ccccc1)NC(=O)c1csc([C@@H](C[C@H](C(C)C)N(C)C(=O)[C@H](CC)NC(=O)[C@H]2CCCCN2C)OC(C)=O)n1,7.74% (active),53.1%,-18.9% (active),-35.7% (active),30.3%,18.8%,-7.81% (active),3.85% (active),4.85% (active)
O=C1OCCC1Br (stereo not drawn),106%,105%,85.3%,103%,103%,101%,103%,102%,108%
O=C1NC(=O)C(=Cc2cccn2CCCCCn2c3ccccc3c(=O)c3ccccc32)C(=O)N1,99.5%,87.3%,104%,97.7%,105%,84.7%,82.2%,105%,103%
O=[N+]([O-])c1ccc(OP(=O)(CCl)N(CCCl)CCCl)cc1 (stereo not drawn),101%,93.8%,93.6%,104%,102%,92.5%,97.9%,105%,101%
CCn1nccc1NC(=O)C(=O)c1cn(Cc2ccc(F)cc2)c2cccc(OC)c12,90.2%,80.5%,86.1%,104%,93.3%,97.3%,51.1%,102%,97.2%
